Peg3 prom inh: Peg3 promoter activity inhibition; HeLa PEG-Prom luciferase reporter, luminescence, overnight; inhibition, % at 20 µM; actives 1.7% (n = 360,000);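 active = inhibition of at least 50% at 20 µM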
TROY signal inh: TROY signaling inhibition; Q293 LMP1-TROYcd NF-kB luciferase reporter, 4 h; inhibition, % at 10 µM; actives 0.98% (n = 360,000); AID 1347056;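 active = compounds whose plate-normalised and pattern-corrected inhibition of the luciferase reporter signal at the single screening dose is 50% or more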
TWEAK Fn14 block: blocks TWEAK-Fn14 interaction in a reporter cell assay | TWEAK-stimulated Fn14 reporter cells, luciferase luminescence, 8 h | inhibition, % at 10 µM | actives 2% (n = 360,000) | AID 1159606; in the data active = inhibition above about 50%
LMP1 NFkB inh: reduces LMP1-driven NF-kappaB luciferase signal; inhibition, % at 12.5 µM; LMP1-induced NF-kappaB luciferase reporter cells, luminescence; AID 504558; actives 0.69% (n = 350,000); in the data active = inhibition above about 41%; inconclusive = no clear call, values can overlap the other calls
HIF-2a block: inhibitors of HIF-2a; inhibition, % at 18.8 µM; 786-0 RCC cells HIF-2a reporter, luciferase luminescence, overnight; actives 0.72% (n = 360,000);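 active = inhibition of the luminescence signal of 40% or more relative to plate controls, in a single-dose primary screen at 18.75 µM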
MITF TRPM1 inh: reduces MITF-dependent TRPM1 promoter luciferase signal | SK-MEL-5 TRPM1 promoter luciferase, 24 h | actives 0.83% (n = 330,000) | inhibition, % at 12.5 µM;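 active = mean inhibition across replicates of 60% or more, whatever share of single replicates reaches that level; inconclusive = some that reach 60%, reason not given; inactive = mean inhibition across replicates below 60%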
Hits are given with their value; - = inactive; ? = inconclusive; . = no result shown; ! = not confirmed by another sample. Rows were chosen to be rich in hits. Some 4% of all compounds tested hit in one or more screens of this group.

SMILES	Peg3 prom inh	TROY signal inh	TWEAK Fn14 block	LMP1 NFkB inh	HIF-2a block	MITF TRPM1 inh
COc1ccc(CC(N)c2csc(Nc3ccccn3)n2)cc1 (stereo not given)	-	-	-	.	-	.
CCCCCCCCCCCCCCCC[n+]1cccc(C(=O)N(CC)CC)c1	105	57!	-	-	46	-
CCN(CC)c1ccc(/C=C(\C#N)c2ccccn2)cc1	-	71	77	-	-	-
Cc1ccnc(N2C(=O)c3cccc4c([N+](=O)[O-])ccc(c34)C2=O)c1	107.6	-	-	-	-	-
NS(=O)(=O)c1ccc(CCNc2nn3c(-c4cccc(OC(F)(F)F)c4)cnc3s2)cc1	101.6	72.0	93.9	.	-	.
CC(=O)Nc1ccc(S(=O)(=O)N2CCN(c3nc(NC4CCCC4)c4ccccc4n3)CC2)cc1	85	-	-	-	-	-
CCOC(=O)[C@]12CCCC=C1N(Cc1cccc3ccccc13)C(=O)[C@H](CC(=O)N1CCCC1)C2	.	-	-	.	-	.
COCCN1C(=O)CSCC1(C)C(=O)Nc1ccc2c(c1)OCCO2 (stereo not given)	.	.	.	.	-	.
CC1(C)CC(NC(=O)c2ccc(Cl)c(S(=O)(=O)N(Cc3ccccc3)c3ccccc3)c2)CC(C)(C)N1	106.9	-	-	-	-	91.7
COc1ccc(-c2csc(Nc3ccccn3)n2)cc1OC	-	-	-	-	-	-
CCOC(=O)c1c(NC(=O)CNCCO)sc(C)c1C	-	-	-	-	-	-
CC(=O)N(c1ccccc1)C(C(=O)c1ccccc1)c1ccccc1 (stereo not given)	-	-	-	-	-	-
Cc1ccnc(NC(=O)c2cc3ccccc3o2)c1	51	60	91	-	-	-
CC(C)CN(C(=O)COC(=O)c1ccc(Br)cc1)c1c(N)n(Cc2ccccc2)c(=O)[nH]c1=O	63.4	-	-	-	-	-
S=C1NCC(c2ccccc2)S1 (stereo not given)	-	-	-	-	-	-
CCOC(=O)c1cn2nc(N3CCCC3)ccc2n1	-	-	79	53	-	-
Cc1cccc(C(=O)NCC(=O)N2CCC2)c1	-	-	-	-	-	-
COc1ccc2oc(C(=O)OCC(=O)NCc3ccco3)c(C)c2c1	-	-	-	-	-	-
CC(CCC(=O)O)C1CCC2C3CCC4C[C@H](O)CCC4(C)C3CC(=O)C12C (stereo not given in full)	-	-	-	-	-	-
COCCNc1nc(NCc2ccccc2)nc2ccsc12	-	-	-	.	-	.
COc1ccccc1C/C(N)=N/OC(=O)c1cccc([N+](=O)[O-])c1C	-	-	89.7	-	-	-
Cc1cc(C(=O)COC(=O)c2ccc3c(c2)OCO3)c(C)n1CC1CCCO1 (stereo not given)	-	77	58	-	-	-
O=C(/C=C/c1ccc(NC(=O)c2ccccc2-c2ccccc2C(=O)O)cc1)c1ccccc1	-	-	59	-	-	-
O=C(Nc1cc(S(=O)(=O)N2CCCCCC2)ccc1OCC(F)(F)F)c1cnccn1	-	-	-	-	-	-
CCOc1cccc2cc(C(=O)N3CC(C)OC(C)C3)c(=O)oc12 (stereo not given)	53	-	-	-	-	-
SMILES	Peg3 prom inh	TROY signal inh	TWEAK Fn14 block	LMP1 NFkB inh	HIF-2a block	MITF TRPM1 inh
O=C(O)CCc1ccc(-c2cccs2)n1NC(=O)c1ccco1	-	-	105	-	-	-
Cc1cc(OCC(=O)Nc2ccc(N3CCN(C(=O)c4ccco4)CC3)cc2)cc(C)c1Cl	-	52	52	-	-	-
Cc1cc(C(=O)COC(=O)c2ccco2)c(C)n1Cc1ccco1	-	84	93	-	-	-
O=C(NNCc1ccccc1)c1ccccc1	-	-	65	-	-	-
CCC(NC(C)C)C(O)c1ccc(O)c(O)c1 (stereo not given)	-	-	-	-	-	-
CCN(CC)S(=O)(=O)c1cc(NC(=O)c2ccc3c(c2)NC(=O)C(C)S3)ccc1C (stereo not given)	-	66.9	89.3	-	-	-
O=C(c1ccc(Cl)c(S(=O)(=O)N2CCc3ccccc32)c1)N1CCN(c2ccccc2O)CC1	68.9	-	-	-	-	-
COc1cc(OC)cc(C(=O)NNC(=O)c2ccccn2)c1	-	-	-	-	-	-
O=C(CSc1ccc(-c2ccc(Cl)cc2)nn1)Nc1ccc2c(c1)OCCO2	-	62	-	-	-	-
CC(=O)N1CCN(S(=O)(=O)c2cccc(C(=O)N3CCN(S(=O)(=O)c4c(C)c(C)cc(C)c4C)CC3)c2)CC1	-	-	-	-	-	.

Bioassay records deposited in PubChem by several laboratories.
